The text below walks through data of article PMC7862700, “An all-to-all approach to the identification of sequence-specific readers for epigenetic DNA modifications on cytosine”.

Common to all, as to test: DAPPL (digital affinity profiling via proximity ligation, sequencing); 10 mM Tris-HCl pH 7.5, 50 mM NaCl, 1 mM DTT, 4% glycerol, room temperature, 30 min; GST-TFs on glutathione beads, 16-mer random dsDNA library, 0.1% formaldehyde crosslink after washing; high values mean tight binding
Settings in all cases: protein: recombinant; tags: N-terminal GST; dsDNA, one strand shown

In one test the target is CRX (Homo sapiens, UniProt O43186 1-299). The method, boiled down: (§1)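 Human transcription factors were made in yeast as GST fusions, captured on glutathione beads and barcoded with DNA. With a tag-only sample included, the pool was incubated with 200 nmole of a random double-stranded 16-mer DNA library in Tris/NaCl/DTT/glycerol buffer at room temperature for 30 min, then crosslinked with 0.1% formaldehyde after washing, ligated by proximity, amplified and sequenced. For binding signal, each hexamer's read frequency for a factor is divided by its frequency for the tag-only sample.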

In a further test the target is T1, ERF (Homo sapiens, UniProt P50548 1-548).
T1 sequence: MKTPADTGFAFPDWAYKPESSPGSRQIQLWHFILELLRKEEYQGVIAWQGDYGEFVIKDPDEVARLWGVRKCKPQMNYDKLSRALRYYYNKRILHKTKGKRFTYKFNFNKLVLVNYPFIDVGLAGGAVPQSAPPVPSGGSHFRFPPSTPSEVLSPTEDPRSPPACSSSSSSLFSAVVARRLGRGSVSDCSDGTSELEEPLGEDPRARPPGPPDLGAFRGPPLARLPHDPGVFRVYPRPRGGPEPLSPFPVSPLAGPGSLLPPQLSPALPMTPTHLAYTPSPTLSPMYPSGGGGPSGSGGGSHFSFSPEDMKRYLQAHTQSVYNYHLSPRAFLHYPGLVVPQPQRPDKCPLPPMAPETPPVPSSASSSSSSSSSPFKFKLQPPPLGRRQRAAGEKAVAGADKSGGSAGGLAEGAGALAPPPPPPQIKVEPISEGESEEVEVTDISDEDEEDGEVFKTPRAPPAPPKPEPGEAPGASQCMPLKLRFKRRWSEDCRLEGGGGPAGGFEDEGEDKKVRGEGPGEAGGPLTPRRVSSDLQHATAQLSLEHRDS
The method, boiled down:
as §1

The target of the next test is T2, ETV3L (Homo sapiens, UniProt Q6ZN32 1-361).
T2 sequence: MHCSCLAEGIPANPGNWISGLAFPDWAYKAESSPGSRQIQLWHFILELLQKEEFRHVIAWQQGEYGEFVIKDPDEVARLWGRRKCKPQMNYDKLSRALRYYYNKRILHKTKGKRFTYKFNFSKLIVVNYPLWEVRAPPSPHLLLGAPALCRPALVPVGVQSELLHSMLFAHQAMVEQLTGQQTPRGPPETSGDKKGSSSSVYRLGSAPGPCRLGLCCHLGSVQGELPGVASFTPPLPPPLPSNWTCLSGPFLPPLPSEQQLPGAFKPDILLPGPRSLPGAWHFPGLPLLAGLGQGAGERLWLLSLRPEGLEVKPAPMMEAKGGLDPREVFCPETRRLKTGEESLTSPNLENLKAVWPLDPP
The method, boiled down:
as §1

A further test concerns the target T3, ETS2 (Homo sapiens, UniProt P15036 1-469).
T3 sequence: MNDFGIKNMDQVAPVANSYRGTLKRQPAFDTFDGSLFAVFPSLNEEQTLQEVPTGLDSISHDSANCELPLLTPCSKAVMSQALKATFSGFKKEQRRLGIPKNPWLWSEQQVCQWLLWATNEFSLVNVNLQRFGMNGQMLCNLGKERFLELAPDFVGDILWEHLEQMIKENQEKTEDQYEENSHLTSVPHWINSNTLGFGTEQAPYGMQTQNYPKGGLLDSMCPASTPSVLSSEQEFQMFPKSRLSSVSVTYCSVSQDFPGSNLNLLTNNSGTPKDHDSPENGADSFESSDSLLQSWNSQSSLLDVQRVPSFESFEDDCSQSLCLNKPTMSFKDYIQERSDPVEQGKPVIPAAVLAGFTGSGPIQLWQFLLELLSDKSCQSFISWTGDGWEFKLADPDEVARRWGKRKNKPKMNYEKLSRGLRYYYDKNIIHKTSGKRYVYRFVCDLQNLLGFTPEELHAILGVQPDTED
The procedure, abridged:
as §1

Another test addresses T4, SPDEF (Homo sapiens, UniProt O95238 1-335).
T4 sequence: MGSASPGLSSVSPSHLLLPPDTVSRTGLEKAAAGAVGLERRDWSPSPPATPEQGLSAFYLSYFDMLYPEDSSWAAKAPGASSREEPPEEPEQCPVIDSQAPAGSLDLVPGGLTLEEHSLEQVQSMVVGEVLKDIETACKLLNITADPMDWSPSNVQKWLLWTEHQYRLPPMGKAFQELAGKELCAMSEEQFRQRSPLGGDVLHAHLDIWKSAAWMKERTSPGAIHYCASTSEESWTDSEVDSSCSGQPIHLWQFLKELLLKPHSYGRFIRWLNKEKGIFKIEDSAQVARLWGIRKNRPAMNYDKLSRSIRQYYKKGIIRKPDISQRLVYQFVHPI
The procedure, abridged:
as §1

The target in another test is T5, ETV7 (Homo sapiens, UniProt Q9Y603 1-341).
T5 sequence: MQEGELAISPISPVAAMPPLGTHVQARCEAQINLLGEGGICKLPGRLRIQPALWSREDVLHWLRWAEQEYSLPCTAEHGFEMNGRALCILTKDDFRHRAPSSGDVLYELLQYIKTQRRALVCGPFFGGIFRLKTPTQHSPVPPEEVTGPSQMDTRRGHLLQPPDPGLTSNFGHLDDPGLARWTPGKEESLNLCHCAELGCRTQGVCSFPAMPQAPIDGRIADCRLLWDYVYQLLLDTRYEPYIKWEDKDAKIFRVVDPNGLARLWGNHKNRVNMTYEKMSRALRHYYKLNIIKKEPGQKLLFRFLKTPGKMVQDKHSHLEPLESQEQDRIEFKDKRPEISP
The method, boiled down: as §1

A further test addresses T6, ELF5 (Homo sapiens, UniProt Q9UKW6-2 1-255).
T6 sequence: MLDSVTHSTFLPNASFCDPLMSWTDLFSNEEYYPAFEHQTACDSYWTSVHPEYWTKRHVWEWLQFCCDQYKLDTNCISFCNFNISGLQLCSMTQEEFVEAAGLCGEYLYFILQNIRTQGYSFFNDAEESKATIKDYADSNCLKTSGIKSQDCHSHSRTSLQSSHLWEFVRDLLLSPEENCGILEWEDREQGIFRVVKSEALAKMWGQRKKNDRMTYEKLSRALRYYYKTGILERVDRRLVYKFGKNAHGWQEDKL
The method, boiled down: as §1

In another test the target is T7, ETV3 (Homo sapiens, UniProt P41162-2 1-143).
T7 sequence: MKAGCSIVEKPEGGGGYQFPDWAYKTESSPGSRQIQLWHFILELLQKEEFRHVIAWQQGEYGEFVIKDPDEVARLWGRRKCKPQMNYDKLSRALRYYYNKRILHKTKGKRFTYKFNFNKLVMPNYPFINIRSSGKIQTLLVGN
The procedure, abridged:
as §1

Another test concerns the target ETV6 (Homo sapiens, UniProt P41212 1-452). The procedure, abridged: as §1

Chain of ETV6 (P41212 whole entry): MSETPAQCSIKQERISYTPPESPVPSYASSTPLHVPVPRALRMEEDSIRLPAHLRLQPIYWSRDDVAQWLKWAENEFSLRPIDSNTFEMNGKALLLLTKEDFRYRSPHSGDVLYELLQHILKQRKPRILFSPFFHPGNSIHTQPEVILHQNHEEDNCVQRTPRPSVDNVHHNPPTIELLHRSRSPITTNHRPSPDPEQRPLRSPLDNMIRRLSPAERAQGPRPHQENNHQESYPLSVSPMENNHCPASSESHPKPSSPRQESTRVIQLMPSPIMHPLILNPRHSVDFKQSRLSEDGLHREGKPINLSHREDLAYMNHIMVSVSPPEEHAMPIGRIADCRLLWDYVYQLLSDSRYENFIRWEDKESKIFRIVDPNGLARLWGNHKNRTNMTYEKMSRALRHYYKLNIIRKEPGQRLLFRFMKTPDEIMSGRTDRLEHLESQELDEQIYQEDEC
Chain of CRX (O43186 whole entry, the tested form may be a part): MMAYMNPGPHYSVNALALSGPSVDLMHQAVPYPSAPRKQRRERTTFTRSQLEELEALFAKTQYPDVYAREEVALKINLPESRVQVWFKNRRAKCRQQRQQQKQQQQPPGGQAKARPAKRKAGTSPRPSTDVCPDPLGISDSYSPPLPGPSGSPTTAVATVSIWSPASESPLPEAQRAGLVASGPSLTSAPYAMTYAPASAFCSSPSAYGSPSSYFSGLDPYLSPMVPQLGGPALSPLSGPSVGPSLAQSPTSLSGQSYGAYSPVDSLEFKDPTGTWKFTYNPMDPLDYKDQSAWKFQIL

For the sequence AGAATA, the binding signal in the test with CRX was 1.42 fold enrichment (6-mer frequency, TF over GST control); in the test with ERF it was 1.03 fold enrichment (6-mer frequency, TF over GST control); in the test with ETV3L, 1.04 fold enrichment (6-mer frequency, TF over GST control); in the test with ETS2, 1 fold enrichment (6-mer frequency, TF over GST control); with SPDEF it was 1.04 fold enrichment (6-mer frequency, TF over GST control); with ETV7, 1.08 fold enrichment (6-mer frequency, TF over GST control). For the same sequence, the binding signal was 1.04 fold enrichment (6-mer frequency, TF over GST control) in the test with ELF5; 1.04 fold enrichment (6-mer frequency, TF over GST control) with ETV3; 1.07 fold enrichment (6-mer frequency, TF over GST control) in the test with ETV6.
